From PubChem BioAssay come the findings set out here.

Test [1] in a line: E. coli DRC41 culture turbidity changes, primary screen, E. coli filamentation inducer project, strain DRC41, OD650, 48 h (AID 1152).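 Also: E. coli MC1000 strain DRC41 lacking acrAB efflux pump and sulA.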 The conditions noted are these: E. coli DRC41 (acrAB sulA), higher = more signal, called active from +8 up or from −8 down.
The nature of test [2]: small-molecule binders of probe aLefty1, primary screen, biochemical, small-molecule microarray, 635/667 nm fluorescence (AID 1153).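 Also: score merges spot fluorescence with signal-to-noise ratio from the scanned slide images.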 The conditions noted are these: higher = more signal.
Test [3] can be described thus: PSAC antagonists in infected red cells, primary screen, cell-based, P. falciparum Indochina, OD700, 1 h (AID 1154). The note with it: P. falciparum Indochina infected RBC osmotic lysis, higher = more signal, called active from +8 up or from −8 down.
Test [4] is described as follows: PSAC antagonists in infected red cells, primary screen, cell-based, P. falciparum Indochina, OD700, 2 h (AID 1155).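 Also: lysis reports solute entry through the parasite surface anion channel PSAC; channel blockers reduce lysis of infected cells.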 The note with it: P. falciparum Indochina infected erythrocytes, osmotic lysis OD700; higher = more signal, called active from +8 up or from −8 down.
Test [5] can be described thus: osmotic lysis modulators in infected erythrocytes, primary screen, PSAC antagonist project, cell-based, P. falciparum Indochina, OD700, 3 h (AID 1156). The note with it: higher = more signal, called active from +8 up or from −8 down.
Test [6] in a line: PSAC antagonists in infected red cells, primary screen, cell-based, P. falciparum Indochina, OD700, 18 h (AID 1157). The conditions noted are these: P. falciparum Indochina infected erythrocytes, osmotic lysis OD700, 18 h; higher = more signal, called active from +8 up or from −8 down.
The nature of test [7]: modulators of S6 phosphorylation in cells, primary screen, cell-based, A549, cytoblot, luminescence, serum-stimulated (AID 1158).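 Also: serum-stimulated A549 lung adenocarcinoma cells; signal is phosphorylated S6 detected by cytoblot immunostaining with HRP secondary.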 The conditions noted are these: A549 phospho-S6 cytoblot, 5 h, higher = more signal.
Test [8] has as its target NADPH oxidase 2 (Homo sapiens) (UniProt P04839). Briefly: NOX2-dependent H2O2 signal modulators, primary screen, NOX inhibitor project, cell-based, HEK293-NOX2, PMA-stimulated, Amplex Red fluorescence (AID 1159). Also: test concentration not given here. The conditions noted are these: 45 min, higher = more signal, called active from +8 up or from −8 down.
Test [9] deals with NADPH oxidase 4 (Homo sapiens) (UniProt Q9NPH5). Kind of test: NOX4-dependent H2O2 signal modulators, primary screen, NOX inhibitor project, cell-based, HEK293-NOX4, tetracycline-induced, Amplex Red fluorescence (AID 1160). The conditions noted are these: 45 min, higher = more signal, called active from +8 up or from −8 down.
The target in test [10] is NADPH oxidase 5 (Homo sapiens) (UniProt Q96PH1). Kind of test: NOX5-dependent H2O2 signal modulators, primary screen, NOX inhibitor project, cell-based, HEK293-NOX5, Amplex Red fluorescence (AID 1161). The conditions noted are these: HEK293-NOX5, ionomycin, 45 min, higher = more signal.

Structures are written as SMILES. Where “and” joins values, the source holds several entries; their conditions need not be identical. Identical values can stand only once. Calls of active or inactive are those of the source.

Sequence of NADPH oxidase 2 (Homo sapiens) (P04839 whole entry, looked up): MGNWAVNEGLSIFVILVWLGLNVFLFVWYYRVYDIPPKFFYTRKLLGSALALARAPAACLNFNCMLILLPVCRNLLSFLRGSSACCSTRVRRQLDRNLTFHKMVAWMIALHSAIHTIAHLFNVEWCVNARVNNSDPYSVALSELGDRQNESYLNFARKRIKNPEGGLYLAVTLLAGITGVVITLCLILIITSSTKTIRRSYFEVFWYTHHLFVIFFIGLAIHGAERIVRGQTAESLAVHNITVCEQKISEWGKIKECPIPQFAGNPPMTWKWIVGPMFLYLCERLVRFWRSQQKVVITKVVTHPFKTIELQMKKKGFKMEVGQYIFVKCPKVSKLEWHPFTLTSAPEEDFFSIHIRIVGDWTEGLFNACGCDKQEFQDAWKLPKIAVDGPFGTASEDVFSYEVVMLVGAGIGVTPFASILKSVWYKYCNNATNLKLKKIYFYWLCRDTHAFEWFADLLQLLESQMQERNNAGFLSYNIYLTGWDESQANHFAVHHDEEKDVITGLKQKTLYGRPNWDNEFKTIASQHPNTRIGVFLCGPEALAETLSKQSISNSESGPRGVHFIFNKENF
Sequence of NADPH oxidase 4 (Homo sapiens) (Q9NPH5 whole entry, looked up): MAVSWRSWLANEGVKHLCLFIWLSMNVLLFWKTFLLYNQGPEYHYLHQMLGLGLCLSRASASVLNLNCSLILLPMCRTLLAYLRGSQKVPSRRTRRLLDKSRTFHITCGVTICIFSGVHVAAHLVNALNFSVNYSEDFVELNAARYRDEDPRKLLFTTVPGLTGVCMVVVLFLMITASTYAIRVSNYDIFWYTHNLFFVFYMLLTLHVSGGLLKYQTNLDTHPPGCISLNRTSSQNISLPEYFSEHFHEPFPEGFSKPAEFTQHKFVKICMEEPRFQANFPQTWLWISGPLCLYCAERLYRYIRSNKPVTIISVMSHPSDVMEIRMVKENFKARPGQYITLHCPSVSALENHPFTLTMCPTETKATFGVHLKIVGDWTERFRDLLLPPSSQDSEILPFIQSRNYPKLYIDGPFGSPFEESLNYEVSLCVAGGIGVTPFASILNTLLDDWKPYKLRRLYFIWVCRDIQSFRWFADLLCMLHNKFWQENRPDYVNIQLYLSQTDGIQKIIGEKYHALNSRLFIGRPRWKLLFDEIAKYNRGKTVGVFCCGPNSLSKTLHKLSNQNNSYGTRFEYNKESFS
Sequence of NADPH oxidase 5 (Homo sapiens) (Q96PH1 whole entry, looked up): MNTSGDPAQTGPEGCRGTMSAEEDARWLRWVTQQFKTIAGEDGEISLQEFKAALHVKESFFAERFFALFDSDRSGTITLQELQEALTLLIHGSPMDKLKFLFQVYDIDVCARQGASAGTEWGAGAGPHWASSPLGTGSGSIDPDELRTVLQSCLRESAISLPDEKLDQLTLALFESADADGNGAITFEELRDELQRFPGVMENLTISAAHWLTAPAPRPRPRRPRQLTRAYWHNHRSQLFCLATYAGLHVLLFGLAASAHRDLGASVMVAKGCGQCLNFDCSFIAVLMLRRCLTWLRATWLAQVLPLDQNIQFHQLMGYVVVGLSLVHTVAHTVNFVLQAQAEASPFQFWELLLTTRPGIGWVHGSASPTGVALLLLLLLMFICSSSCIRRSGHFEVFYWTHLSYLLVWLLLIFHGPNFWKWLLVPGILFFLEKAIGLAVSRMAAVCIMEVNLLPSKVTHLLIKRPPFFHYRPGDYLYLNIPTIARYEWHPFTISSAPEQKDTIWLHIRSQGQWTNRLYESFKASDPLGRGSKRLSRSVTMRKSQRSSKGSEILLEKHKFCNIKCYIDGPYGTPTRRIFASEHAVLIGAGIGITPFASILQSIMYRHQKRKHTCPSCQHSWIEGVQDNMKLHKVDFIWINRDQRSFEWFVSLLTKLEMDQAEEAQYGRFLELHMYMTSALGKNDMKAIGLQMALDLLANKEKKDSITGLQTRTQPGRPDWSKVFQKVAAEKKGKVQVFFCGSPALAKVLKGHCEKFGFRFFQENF

`CCN1C(=O)[C@H]2[C@H]3[C@H](O)[C@H](O)CC(=NNC(=O)OCc4ccc(OC)cc4)[C@H]3CC[C@H]2C1=O`: the z-score in test [1] is 0.386 (inactive); in [3] it was 3.18 (inactive); in test [4], -0.464 (inactive); in test [5], 0.175 (inactive); in [6], 0.232 (inactive); in test [7] it was 0.479. The results for the z-score in test [8], in [9] and in [10] were -0.447 (inactive), 0.0987 (inactive) and 0.0869, respectively. In [2], this compound registered a composite z-score of 0.792.

On to `C=CCN(C(=O)C1N(C(C)(C)CO)C(=O)C2C(C(=O)O)C3C=CC21O3)C(C)(C)C` (stereo not given), for which the z-score in [1] was -0.497 (inactive) and 0.156 (inactive); in test [3], -0.455 (inactive) and -0.501 (inactive); in test [4], 0.222 (inactive) and 0.135 (inactive); in test [5], -0.67 (inactive) and -0.452 (inactive); in [6], 0.11 (inactive) and -0.11 (inactive); in [7] it was -0.356 and -0.316. The z-score is 0.849 (inactive) and 0.0709 (inactive) in [8]; -1.48 (inactive) and -2.38 (inactive) in test [9]; 0.103 and -0.476 in [10]. Also, the composite z-score in [2] is 0.0026 and -0.316.

On to `C=CCN(CCCCC)C(=O)C(c1cccs1)N(C(=O)/C=C\C(=O)O)c1c(Cl)cccc1CO` (stereo not given), for which the z-score in test [1] is -0.316 (inactive) and -0.346 (inactive); in [3], -0.501 (inactive) and 0.334 (inactive); in [4], 0.092 (inactive) and 0.571 (inactive); in test [5] it was -0.0324 (inactive) and -0.0069 (inactive); in test [6] it was 0.257 (inactive) and 0.404 (inactive); in [7], -0.122 and -0.137. Besides, the z-score in test [8] was 0.306 (inactive) and 0.277 (inactive); in test [9], -0.584 (inactive) and -0.408 (inactive); in [10] it was 0.212 and 0.29. Besides, in test [2], the composite z-score was 0.0005 and -1.11.

Take `COc1ccc(COC(=O)NN=C2C[C@@H](O)[C@@H](O)[C@@H]3[C@@H]4C(=O)N(C(C)(C)C)C(=O)[C@@H]4CC[C@H]23)cc1`: the z-score is 0.91 (inactive) in [1]; 1.91 (inactive) in test [3]; -1.4 (inactive) in test [4]; 0.708 (inactive) in test [5]; -1.93 (inactive) in [6]; 1.25 in [7]. Further, the z-score in [8] is -0.818 (inactive); in test [9], 0.00608 (inactive); in test [10], -1.43. In test [2], this compound had a composite z-score of 0.0169.

Regarding `CC(C)CON=C1C[C@@H](O)[C@@H](O)[C@@H]2[C@@H]3C(=O)N(c4cccc(Oc5ccccc5)c4)C(=O)[C@@H]3CC[C@H]12`, the z-score in test [1] was 0.525 (inactive); in test [3], -0.436 (inactive); in test [4] it was 0.0644 (inactive); in test [5], 0.388 (inactive); in [6], 0.158 (inactive); in test [7], -0.157. For the same compound, the z-score in [8] was -0.831 (inactive); in test [9], 0.11 (inactive); in test [10], -0.144. Moreover, in test [2], the composite z-score is -0.298.

As for `C[N+](C)(C)CCCCNC(=O)[C@H]1C[C@H]2C(=O)N[C@@H](CCCC[N+](C)(C)C)C(=O)N2[C@H]1c1ccc(O)cc1`, the z-score was -0.0772 (inactive) and -0.0145 (inactive) in [1]; -0.373 (inactive) and 0.369 (inactive) in test [3]; -0.114 (inactive) and -1.21 (inactive) in test [4]; -1.78 (inactive) and -0.688 (inactive) in [5]; 0.154 (inactive) and -2.13 (inactive) in test [6]; -0.809 and 0.448 in test [7]. Further, the z-score in test [8] was -1.13 (inactive) and -2.89 (inactive); in test [9], -0.108 (inactive) and -3.27 (inactive); in test [10], -0.693 and -2.66. For the same compound, the composite z-score in test [2] is -0.0984 and -0.447.

As to `C=CC[C@@H](O)c1ccc(OCCO)cc1`, the z-score in test [1] was 1.23 (inactive) and 1.38 (inactive); in [3], 3.24 (inactive) and 1.36 (inactive); in [4], -0.971 (inactive) and -1.24 (inactive); in test [5], -0.904 (inactive) and -0.902 (inactive); in test [6], -2.02 (inactive) and -2.07 (inactive); in test [7], 2.74 and 0.965. In addition, the z-score was -0.976 (inactive) and -0.495 (inactive) in test [8]; -0.354 (inactive) and -0.393 (inactive) in [9]; -1.22 and -0.2 in [10]. Moreover, the composite z-score in test [2] is -0.259 and -0.191.

As to `CC(CO)N1C(=O)[C@@H]2C3C(=O)OCCC=C[C@H]3OC23C=CCN(Cn2nnc4ccccc42)C(=O)[C@@H]13` (stereo not given in full), the z-score in test [1] was 0.326 (inactive) and -0.353 (inactive); in test [3], 0.464 (inactive) and 3.04 (inactive); in [4] it was -0.0088 (inactive) and 0.83 (inactive); in test [5], 0.879 (inactive) and 0.711 (inactive); in test [6], 0.163 (inactive) and 0.114 (inactive); in test [7] it was 0.798 and 0.483. In addition, the z-score is 1.14 (inactive) and 1.44 (inactive) in test [8]; 0.249 (inactive) and 0.774 (inactive) in test [9]; 1.47 and 2.83 in test [10]. Moreover, in [2], the composite z-score is -0.199 and 0.241.
